Mito fusion act: qHTS Assay for Small Molecule Inhibitors of Mitochondrial Division or Activators of Mitochondrial Fusion. S. cerevisiae fusion-defective mutant growth rescue, CellTiterGlo 48 h. Potency, µM (highest dose often 46.1 µM), hits mostly activators. 0.23% of 320,000 active; note: nearly all actives have a fitted effect of over 45% in size
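Compounds are tested for their ability to restore growth of mitochondrial fusion-defective yeast strains at non-permissive 37C in YPEG medium over 48 hours. Viability is quantified by luciferase luminescence.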
VDR inhibitor: Inhibitors of the vitamin D receptor (VDR): qHTS | 0.93% of 400,000 active | Potency, µM, hits mostly inhibitors | VDR-SRC2-3 peptide fluorescence polarization, 2 h | Vitamin D3 receptor (Homo sapiens), P11473 | AID 504847, 2011
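FP read-out; VDR + SRC2-3 coactivator peptide; 23 nl compound by pintool; 2 h RT incubation; reagents held at 4 deg C, protected from light.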
PKM2 act: qHTS Assay for Activators of Human Muscle isoform 2 Pyruvate Kinase. Pyruvate kinase PKM (Homo sapiens), P14618. purified PKM2, Kinase-Glo ATP luminescence, activation; response scale: 0% is enzyme alone, no compound. Potency, µM (highest dose often 57.5 µM), usual class: activators. 0.34% of 260,000 active. AID 1631, 2009; note: nearly all actives have a fitted effect of over 55% in size
Target sequence (P14618 whole entry, looked up, canonical isoform): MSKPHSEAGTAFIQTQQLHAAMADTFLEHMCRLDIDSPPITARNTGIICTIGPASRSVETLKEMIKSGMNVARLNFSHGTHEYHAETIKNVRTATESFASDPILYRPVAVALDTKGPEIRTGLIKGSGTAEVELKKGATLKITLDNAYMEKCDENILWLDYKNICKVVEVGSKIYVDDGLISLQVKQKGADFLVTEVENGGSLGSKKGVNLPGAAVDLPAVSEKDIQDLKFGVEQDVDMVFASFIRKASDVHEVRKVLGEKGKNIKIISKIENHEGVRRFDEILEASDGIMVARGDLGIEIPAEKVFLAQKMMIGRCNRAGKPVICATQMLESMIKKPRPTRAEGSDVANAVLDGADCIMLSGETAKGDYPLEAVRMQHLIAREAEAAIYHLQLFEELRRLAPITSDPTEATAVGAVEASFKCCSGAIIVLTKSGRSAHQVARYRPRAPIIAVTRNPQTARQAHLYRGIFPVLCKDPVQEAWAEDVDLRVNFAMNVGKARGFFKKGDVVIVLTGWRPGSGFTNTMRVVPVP
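Kinase-Glo luminescence reports ATP generated from ADP (0.1 mM) and PEP (0.5 mM) by purified hPK-M2 after 1 h at room temperature, pH 7.2 imidazole buffer; intermediate enzyme activity allows detecting inhibitors and activators.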
GLS inhibitor: qHTS for Inhibitors of Glutaminase (GLS). Glutaminase kidney isoform, mitochondrial (Homo sapiens), O94925. GLS enzymatic activity, qHTS titration. Potency, µM (highest dose often 45.5 µM), actives largely listed as inhibitors. 0.21% of 410,000 active. AID 624170, 2012
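hKGA in 45 mM KH2PO4 pH 8.2, 0.02% Tween-20 with pin-transferred compounds; 1 mM L-glutamine (stock) plus glutamate oxidase/HRP/Amplex Red coupling added. Fluorescence read initially and after 30 min at RT.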
PLK1 PBD block: qHTS for Inhibitors of PLK1-PDB (polo-like kinase 1 - polo-box domain): Primary Screen. Potency, µM, most hits filed as inhibitors. Plk1 PBD binding of FITC phosphopeptide, fluorescence polarization. 2.8% of 360,000 active. Serine/threonine-protein kinase PLK1 (Homo sapiens), P53350; note: series mostly up to about 57 µM; nearly all actives have a fitted effect of over 65% in size
KAT2A inh: qHTS Assay for Inhibitors of GCN5L2 | Potency, µM (highest dose often 58.9 µM), hits mostly inhibitors | GCN5L2 HAT assay, ThioGlo1 CoA-SH fluorescence | 0.21% of 390,000 active
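Free CoA generated was detected with ThioGlo1 (50uM) fluorescence at Ex340nm/Em540nm, read immediately and after 20 min at room temperature. Enzyme, 20 nM in HEPES pH 7.5 buffer, saw compounds 15 min before adding 75uM H3(1-25) peptide and 70uM acetyl-CoA.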
Of the large screens only hits and unclear results are named; the others gave an inactive call. Rows were chosen to be rich in hits. Some 3.4% of all compounds tested hit in one or more screens of this group. Calls come from the whole dose curve; as a rule, active = well fitted curve in the direction sought with a large enough effect; inconclusive = small, poorly fitted or top-dose-only effect, or another doubt; inactive = no such curve, though single readings can be large; an effect the other way counts as inactive or inconclusive.

Oc1ccc(Br)cc1CNc1ccccn1	VDR inhibitor inconclusive, PLK1 PBD block 16.8µM
COc1ccc(NC(=O)c2nc(S(=O)(=O)Cc3cccc(C)c3)ncc2Cl)c(OC)c1	none (no result: PKM2 act)
O=C(NCC(F)(F)F)[C@H]1O[C@@H](n2ccc(=O)[nH]c2=O)[C@H](O)[C@@H]1O	GLS inhibitor inconclusive (no result: Mito fusion act, VDR inhibitor, PKM2 act, KAT2A inh)
COc1ccc(C)cc1NC(=O)CSc1ccc(-c2ccco2)nn1	VDR inhibitor inconclusive, PLK1 PBD block inconclusive
CC(=O)Nc1sc2c(c1C#N)CCC(C)C2 (stereo not given)	none
O=c1c(C(c2ccc(Br)cc2)c2c(O)nc3n(c2=O)CCCS3)c(O)nc2n1CCCS2	PLK1 PBD block inconclusive
COCC(C)NC(=O)c1nn(Cc2ccccc2)c(=O)c2ccccc12 (stereo not given)	none
COc1ccc(OC)c2c1C(=O)c1ccccc1C2=O	PLK1 PBD block 11µM
O=C(NCc1ccco1)c1cc([N+](=O)[O-])cc([N+](=O)[O-])c1	none
Cc1c(C(=O)NC2CCN(Cc3ccccc3)C2)oc2c(Cl)cccc12 (stereo not given)	Mito fusion act 3.55µM
COc1ccc(-c2nc(NC(=O)c3ccco3)sc2C)cc1	none (no result: Mito fusion act, VDR inhibitor, PKM2 act, KAT2A inh)
COc1cccc([C@@H]2Oc3ccc(Br)cc3C(=O)[C@H]2OC(=O)Nc2cc(OC)c(OC)c(OC)c2)c1	none (no result: Mito fusion act, PKM2 act, GLS inhibitor, PLK1 PBD block, KAT2A inh)
Cc1onc(-c2ccccc2)c1C(=O)N/N=C/c1c[nH]c2ccccc12	PLK1 PBD block 24µM
O=C(Cn1cnnn1)NC1CCCN(Cc2ccccc2F)C1 (stereo not given)	none
COc1ccc(CCNC(=S)Nc2ccc(OC)cc2)cc1	PLK1 PBD block 21.2µM
CC(C)(C)c1csc(NC(=O)Cn2c(=O)oc3ccccc32)n1	PLK1 PBD block 26.7µM
COc1c(Br)cc(Br)cc1/C=N/n1c(C)nnc1C	VDR inhibitor inconclusive, PLK1 PBD block 27µM
COc1ccc2cc(C(=O)N/N=C/c3sc4ccccc4c3O)ccc2c1	none
COC(=O)CC/C(O)=C1\C(=O)CC(C)(C)CC1=NCCc1nc2ccccc2[nH]1	PLK1 PBD block 21µM
CC1=NN(c2ccc(Cl)c(C(=O)O)c2)C(=O)/C1=C\c1ccc(-c2ccc(C(=O)O)cc2)o1	GLS inhibitor inconclusive, PLK1 PBD block 8.44µM, KAT2A inh inconclusive
CC[C@@H](C)[C@H]1O[C@]2(CC[C@H]1C)C[C@@H]1C[C@@H](CC=C(C)[C@@H](O[C@H]3C[C@H](OC)[C@@H](O[C@H]4C[C@H](OC)[C@@H](O)[C@H](C)O4)[C@H](C)O3)[C@@H](C)C=CC=C3CO[C@@H]4[C@H](O)C(C)=C[C@@H](C(=O)O1)[C@]34O)O2	Mito fusion act 2.3µM (no result: PKM2 act, GLS inhibitor, PLK1 PBD block)
CCCCc1c(-c2ccccc2OC)ncn1C1CCCC1	none (no result: Mito fusion act, VDR inhibitor, PKM2 act, KAT2A inh)
CCCOc1ccccc1N1C(=O)CC(N(O)c2ccccc2)C1=O (stereo not given)	GLS inhibitor 1.1µM
COC(=O)c1ccc(OCC2c3cc(OC)c(OC)cc3CCN2C(=O)c2ccc(OC)cc2)cc1 (stereo not given)	none (no result: Mito fusion act, PKM2 act, PLK1 PBD block)
CC(C)(C)c1ccc(C(=O)NC2CCN(Cc3ccccc3)CC2)cc1	Mito fusion act 35.5µM (no result: PKM2 act)
COc1ccccc1N1CCN(C(=O)CSc2nc(-c3ccccc3)cc(=O)[nH]2)CC1	none
COc1ccc(C2Nc3ccccc3C(=O)N2Cc2ccco2)cc1COc1ccc(F)cc1 (stereo not given)	PKM2 act 14µM
N#C/C(C(=O)N1CCCCC1)=C1\Nc2ccccc2S1	none
O=C1C=CC(=O)N1	VDR inhibitor 40µM, PLK1 PBD block 30µM (no result: PKM2 act)
COC(CNC(=O)c1cc(C)nn1-c1ccccc1)OC	PLK1 PBD block 24µM
COc1ccccc1CNc1ncnc2ccc(-c3cccnc3)cc12	none (no result: Mito fusion act, PKM2 act, GLS inhibitor, PLK1 PBD block)
OC(CCN1CCOCC1)c1ccccc1 (stereo not given)	none
COc1ccc(C(C)=NNc2ccc([N+](=O)[O-])cc2S(=O)(=O)Nc2ccccc2C(=O)O)c(OC)c1	VDR inhibitor inconclusive, PLK1 PBD block 21.2µM, KAT2A inh inconclusive (no result: Mito fusion act, PKM2 act)
Cc1cccc(/C=N/n2c(COc3ccccc3)n[nH]c2=S)c1	PLK1 PBD block 24µM (no result: PKM2 act)
CCn1nc(C)cc1C(=O)Sc1cccc(Cl)c1	VDR inhibitor inconclusive, PLK1 PBD block 19µM

Compound activity (PubChem)
